Assay outcomes (PubChem)
aSyn 5UTR act – Activators via SNCA 5'UTR binding, MLPCN; activity score, % (tested at 7.5 µM), hits read low; alpha-synuclein 5'UTR reporter, activators screen; actives 7.1% (n = 300,000); in the data active = activity score below about -60%
Hits are given with their value; i = inactive. A selection follows.

SMILES	aSyn 5UTR act
Cc1ccc(C)c(-c2nnc(NC(=O)c3ccc([N+](=O)[O-])o3)o2)c1	-63
O=C(COc1ccc2ccccc2c1Br)NC(=S)Nc1cccc(CO)c1	-66
CCOC(=O)N/N=C/c1ccc(N(CC)CC)cc1O	-432
C/C(=N\OC(=O)c1cccc(C(F)(F)F)c1)c1sc(-c2ccccc2)nc1C	-119
Cc1cc(N/N=C/c2ccccc2[N+](=O)[O-])nc(-n2nc(C)cc2C)n1	i
O=C(/C=C\c1ccccc1[N+](=O)[O-])Nc1ccccc1	-194
COc1ccc(NC(=O)c2ccc3[nH]c(C)c(C)c3c2)cc1	-101
Cc1ccc(-c2nnc(Cc3ccc([N+](=O)[O-])cc3)o2)cc1	-119.7
Cc1cc(N/N=C/c2ccc3c(c2)OCO3)nc2ccccc12	-180
Cc1ccc(-c2nc(C=Nc3ccc(O)cc3)c(O)o2)cc1	-94.7
O=C(CCS(=O)(=O)c1cccs1)NC1CCCCCC1	-139
O=C(c1ccco1)N1CCN(c2ncnc3c2cnn3-c2ccccc2)CC1	-94
Cc1cc(=O)[nH]c(N/N=C/c2cc(C)n(CC(F)(F)F)c2C)n1	-89.3
c1ccc(N/N=C2\CCCc3ccccc32)nc1	-75
O=C(Nc1ccc(/C=C/c2nc3ccccc3o2)cc1)c1c(F)cccc1F	-171.5
CC(C)=CC(=O)NCCc1ccccc1	-63.8
Cc1ccc(C(=O)N/N=C\c2sccc2C)cn1	-75
CCCCCNc1nc(-c2ccccc2)cs1	-169
O=C(NCCc1ccc(Cl)cc1)c1ccc2c(c1)OCO2	-121
COc1ccc(C2=NOC(COc3ccc4c(C)cc(=O)oc4c3)C2)c(OC)c1 (stereo not given)	i
CCN(CC)S(=O)(=O)c1ccc2nc(NC(=O)c3cccs3)sc2c1	-104
CCO[C@@H]1OC(C(=O)Nc2ccccc2)=C[C@H](c2coc3ccccc3c2=O)[C@H]1CCCO	i
Cc1cc(=O)n2cc(-c3ccccc3)nc2[nH]1	-70
Cc1nc2ccc(NC(=O)CS(=O)(=O)c3ccccc3)cc2s1	-101
Cc1cc(C(=O)OCC(=O)N2CCc3ccccc32)c(C)o1	-163
SMILES	aSyn 5UTR act
Cc1ccccc1Nc1nc(N)nc(COC(=O)c2ccccc2)n1	-198
COc1ccccc1NC(=O)CSc1nnc(-c2ccccn2)o1	-66
O=C(NCCS(=O)(=O)NCCc1ccccc1)c1ccc2c(c1)OCO2	-120
CSc1ccccc1NC(=O)c1cnc2scc(C)n2c1=O	-108.1
CCC(C)c1ccc(NC(=O)c2[nH]c(C)c(C(C)=O)c2C)cc1 (stereo not given)	-149
CN(Cc1cccnc1)C(=O)c1cc(COc2ccc3c(c2)CCCC3)on1	-127
O=C(CNC(=O)c1ccc2c(c1)OCO2)Nc1ncccc1O	-76.6
CN(C)c1ccc(NC(=O)c2ccc([N+](=O)[O-])cc2Cl)cc1	-76.1
CCN(CC)c1ccc(C(=O)OCc2cc(=O)oc3cc(O)ccc23)cc1	i
CCC(C)NC(=O)c1ccc2c(Cl)c3c(nc2c1)CCC3 (stereo not given)	-164
C/C(=N\Nc1nc2ccc(Cl)cc2o1)c1ccccc1	-66
O=C(Nc1ccc(S(=O)(=O)N2CCCCCC2)cc1)c1[nH]ncc1[N+](=O)[O-]	i
CCn1c(C)nc2cc(C(=O)N/N=C(\C)c3ccc(OC)cc3O)ccc21	i
CCC(=O)C1CCCN(C(=O)CCc2nnc(-c3ccc(C(C)=O)s3)o2)C1 (stereo not given)	-88
Cc1ccc(C(=O)Nc2ccc(OCc3ccccc3)cc2)s1	-107
O=C(CSc1ccc(-c2ccccc2)nn1)Nc1ccc2c(c1)OCCO2	-148.2
COc1cc(OC)cc(C(=O)NNC(=O)c2ccccn2)c1	i
O=C(Nc1cccc(O)c1)c1ccc([N+](=O)[O-])cc1Cl	-86.1
CCN(CC)CCNc1ccnc2cc(Cl)ccc12	-62
O=C(N/N=C\c1ccc(Cl)s1)C1COc2ccccc2O1 (stereo not given)	-66.7
COc1cccc(C(=O)OCC(=O)c2c[nH]c3ccccc23)c1O	-105
CCN(CC)C(=S)SCC(=O)c1ccc(Br)cc1	-110
Cc1ccc(C2=NNC(C(O)C(O)C(O)C(C)O)S2)cc1 (stereo not given)	-87
O=C(Nc1ccc2c(c1)C(=O)OC2)c1ccc(F)cc1F	-63
CCOC(=O)c1sc(=NC(=O)c2ccc(C)c(C)c2)n(C)c1C	-283
SMILES	aSyn 5UTR act
O=c1c2c3c(sc2nc2sc(CN4CCCCC4)cn12)CCCC3	-87
Cc1ccc(-n2c(=S)[nH]c3c(oc4ccccc43)c2=O)cc1	-100
COc1ccc(C)cc1N=Nc1ccc(O)c2ncccc12	i
COC(=O)c1ccc(/C=C/C(=O)c2cccc(OC)c2)cc1	-71
Cc1cc(N/N=C2/CCCc3ccccc32)nc2ccccc12	-172
c1csc(-c2csc(-c3cccs3)n2)c1	-104
O=C(COc1ccc(Br)cc1Cl)NC(=O)Nc1ccc2c(c1)OCCO2	-71.9
Clc1cccc(Nc2nc(-c3cccnc3)cs2)c1	-271
CC1=NN(C(N)=S)C(=O)C1N=Nc1cccc(C)c1 (stereo not given)	-75.3
CCCCOc1ccc(-c2[nH]ncc2C=O)cc1	-82
COc1cc2c(c(OC)c1OC)-c1ccc(OC)c(=O)cc1[C@@H](NC(C)=O)CC2	i
COc1ccc(-c2csc(N3CCC(c4ccccc4)C3)n2)cc1 (stereo not given)	-114
Cc1ccc(-c2nc3sc4c(c3c(=O)n2N)CCCC4)cc1	-107
CN(C)S(=O)(=O)c1ccc(C(=O)Nc2nc(-c3cccs3)cs2)cc1	-99.3
CC(=O)CCSc1ncnc2sc(-c3ccccc3)cc12	-173.5
Cc1ccc(C)c(NC(=O)/C(C#N)=C/c2cn(CC(=O)NCc3ccco3)c3ccccc23)c1	i
Nc1nc(N2CCN(C(=O)c3ccco3)CC2)nc2ccccc12	-102.0
CC(=O)Nc1cccc(OCC(=O)Nc2ccccc2)c1	-114
O=C1N=C(N2CCCCC2)S/C1=C\c1ccc(Cl)cc1	-149.5
O=C(NCc1cccnc1)c1cc(-c2cccs2)on1	-92
Cc1ccc2cc(C#N)c(SCC(=O)N3CCCC3)nc2c1	-81.3
Cc1cccc(C)c1OCC(=O)Nc1ccc2c(c1)OCCO2	-158.0
COc1ccc2nc(SCC(=O)Nc3ccc4sc(C)nc4c3)c(C#N)cc2c1	-148
O=C(NCCc1ccccc1)c1ccc(Cl)c([N+](=O)[O-])c1	-98.9
Cc1ccc(-c2nn3cnnc3c3ccccc23)cc1C	i
SMILES	aSyn 5UTR act
CC(C)(C)C(=O)OCc1nc(-c2ccc(Cl)cc2)cs1	-133
COc1ccc2c(c1)[nH]c1c(=O)n(CCC3=CCCCC3)cnc12	-99
O=C(NC(=S)Nc1ccccc1Br)c1ccco1	-86
CN(N=Nc1cccc([N+](=O)[O-])c1)c1ccccc1	-108
Cc1ccc(NC(=O)c2ccoc2C)cc1C	-231
COc1ccc(NC(=O)NC2CCCCC2C)cc1 (stereo not given)	-81
C/C(=N\OCc1cccc(C(=O)O)c1)c1ccc(Cl)cc1	i
Cc1ccc2nc(NC(=S)NC(=O)c3ccc(OC(C)C)cc3)sc2c1	-107.4
CC(=O)Nc1cc(-c2ccc(Cl)cc2)[nH]n1	-141.4
COc1cccc(NC(=O)c2cnc(SCC(=O)NCc3ccc4c(c3)OCO4)n(C)c2=O)c1	-82.2
Nc1c(-c2ccccc2)cnn1-c1ccccc1	-110.2
Cc1ccc(N/N=C/c2ccc(N3CCOCC3)cc2)cc1C	-96
O=C1C(=O)N(c2ccccc2)C(c2ccccc2[N+](=O)[O-])/C1=C(\O)c1ccccc1 (stereo not given)	-93.2
COc1ccc(-c2csc(Nc3cc(C)ccn3)n2)cc1OC	-236
C=CCOc1ccc(/C=C2\SC(N3CCCCC3)=NC2=O)cc1	-66.3
Cc1ccc2c(c1)C(O)(CC(=O)/C=C/C=C/c1ccccc1)C(=O)N2 (stereo not given)	-112
C(=N\C(/N=C/c1ccco1)c1ccco1)/c1ccco1	-67.7
